Hit rate of the full screen: of about 68,000 compounds, about 2,700 (4%) showed an effect of 50% or more. What follows is part of a selection rich in strong results, with near analogues and random picks from the rest.
system: Plasmodium berghei; assay: Screen against P. berghei liver stage (PbLuc), transformed with Luciferase, at 2uM; assay type: functional, HepG2; conditions: tested at 2 uM

Row | SMILES | INHIBITION [%]
1 | CCCC(NC(=O)NCc1cccc(N(C)C)n1)c1ccccn1 (stereo not given) | -40.08
2 | O=S(=O)(CCN1CCOC(Cn2cccn2)C1)c1ccccc1 (stereo not given) | -34.9
3 | CCCOC(C)Cn1ccc2[nH]c(=O)c(C#N)cc2c1=O (stereo not given) | 59.1
4 | Cc1nc(CC(=O)N2CCc3nc(-c4cnccn4)nc(O)c3C2)cs1 | 34.9
5 | Cc1cccc(CNc2nnc(C(C)C)o2)c1 | 3.62
6 | COc1ccc(Cl)cc1NCCC(=O)NCCNc1cnccn1 | -22.83
7 | CC(C(=O)N1CCN(c2ccccc2)CC1)n1cc(Br)cn1 (stereo not given) | -34.08
8 | CSc1ccc(-c2nc(CN3CCC(NC(C)=O)C3)c(C)o2)cc1 (stereo not given) | 52.77
9 | CCOCC1CN(c2ccc(C)nn2)Cc2nn(CC)cc21 (stereo not given) | -3.19
10 | O=C(NC[C@H]1OC[C@@H](NCc2ccccc2F)[C@@H]1O)c1ccc(F)cc1 | -13.88
11 | O=C(O)CC(CC(=O)N(Cc1ccsc1)C1CC1)c1cccs1 (stereo not given) | 1.06
12 | COC(=O)C(c1cc(F)ccc1F)N(C)C(=O)c1ccnc(C)n1 (stereo not given) | -12.91
13 | NC(=O)C(NC(=O)COC1CCCCC1)c1ccccc1 (stereo not given) | 35.94
14 | N#Cc1csc(CNCCOc2ccc(Cl)cn2)c1 | 10.91
15 | CC(C)c1nnc2n1CCN(C(=O)c1ccc3cc[nH]c3c1)C2 | 45.92
16 | O=C(N[C@@H]1CCN(Cc2cc3ccccc3s2)C[C@H]1O)c1cccnc1 | 60.35
17 | N#CCC(=O)NCc1nnc2n1CCN(Cc1ccco1)C2 | -4.53
18 | CC(C)c1noc(CS(=O)(=O)CC(=O)NCc2ccccc2)n1 | 66.33
19 | Cc1cccnc1CNC(=O)CC1C(=O)NCCN1CC(C)(C)C (stereo not given) | -26.52
20 | COCc1cccc(NC(C(N)=O)c2ccc(Br)cc2)c1 (stereo not given) | 0.53
21 | Fc1ccc(OCCCNC2=NCCN2)cc1 | 6.36
22 | NC(=O)CN1CCCN(C(=O)c2ccc(SC(F)F)cc2)CC1 | 2.31
23 | CC(C)C(c1cccnc1)N(C)C(=O)Cc1c(F)cccc1F (stereo not given) | 54.29
24 | CN(CC(=O)N(CCC#N)c1ccccc1)C1CCc2ccccc21 (stereo not given) | -25.33
25 | Cc1ncccc1C(=O)Nc1cccc(C[S+](C)[O-])c1C (stereo not given) | 31.58
26 | CCN1CCc2c(sc3c2C(=O)NC(C=Cc2ccccc2)N3)C1 (stereo not given) | -18.77
27 | COCCn1c2c(ccc1=O)CCN(C(=O)CC1CC1)CC2 | -13.68

Row | SMILES | INHIBITION [%]
28 | CC1=Nc2c(c(=O)[nH]n2C(C)C)C(c2ccccc2)S1 (stereo not given) | 18.37
29 | Cn1nc(Cn2cccc2)c2c1CN(Cc1ccoc1)C2 | 50.32
30 | Cc1nc(CN2C[C@@H]3CN(C(=O)C4(C#N)CC4)C[C@@H]3C2=O)cs1 | 25.5
31 | O=C(C[S+]([O-])Cc1cccc(F)c1)NC1CCCC1 (stereo not given) | 27.67
32 | Cc1nn(C)cc1CN1CCCC(n2c(=O)oc3ccc(Cl)cc32)C1 (stereo not given) | 13.17
33 | CCOC1CCC2(CCN(C(=O)c3csnn3)CC2)c2ccccc21 (stereo not given) | 30.15
34 | Cn1cccc1C(=O)NCc1cn2c(n1)CN(Cc1ccccn1)CC2 | 20.43
35 | CCN(CC)Cc1cc(C(=O)N2CCCC(O)(CO)C2)c(C)o1 (stereo not given) | 35.42
36 | CN1CCCC1CCn1ccnc1-c1ccc2ccccc2n1 (stereo not given) | 5.55
37 | CC1=Nc2c(c(=O)[nH]n2C(C)C)C(c2ccsc2)S1 (stereo not given) | 14.2
38 | COc1ccc(OCc2noc(CN(C)C3CCS(=O)(=O)C3)n2)cc1 (stereo not given) | 57.91
39 | Cc1cc(Cn2cc(C(C)Cc3ccc4c(c3)OCO4)nn2)n[nH]1 (stereo not given) | 49.88
40 | O=C(NCCCn1cccn1)N1CCCC1c1cccs1 (stereo not given) | -13.45
41 | Cc1occc1C(=O)N1CCC(C(O)c2ccc(Cl)cc2)CC1 (stereo not given) | 59.03
42 | CCOc1ccccc1C(CC(=O)Nc1nc(C)cs1)NC(C)=O (stereo not given) | 67.59
43 | COC1COC2(CCN(Cc3ccccc3C)CC2)C1 (stereo not given) | 27.65
44 | CC(Cc1c(F)cccc1F)NC(=O)CSCC(N)=O (stereo not given) | 14.19
45 | CCN(CCOC)C(=O)c1cc(COc2ccc3c(c2)CCCC3)on1 | 29.89
46 | CCOc1ccc(Cl)cc1C1CCCN1 (stereo not given) | -27.75
47 | CC(C)n1c(=O)[nH]c2cn(-c3ccc(Br)cc3)c(=O)n21 | 22.07
48 | CC(C)(CNC(=O)Nc1ccc(S(=O)(=O)C(F)F)cc1)N1CCOCC1 | 53.63
49 | CC(C)=CCN1C[C@@H]2CC[C@H]1CN(S(=O)(=O)c1cccnc1)C2 | 54.75
50 | CN1CCN(c2cccc(Cl)c2CNCCS(C)(=O)=O)CC1 | 4.42
51 | CC(C)Nc1ncccc1C(=O)NC1CC(=O)N(CC(F)(F)F)C1 (stereo not given) | 16.87
52 | Cc1nn(C)c(N(C)C)c1CNCCC(=O)NC1CCCCC1 | 68.24
53 | CN1C(=O)CCC12CCN(S(=O)(=O)c1ccccc1)CC2 | 46.32
54 | Cc1ccc(CN2CCn3cc(CN4CCN(C)CC4)nc3C2)cc1 | 18.32

Row | SMILES | INHIBITION [%]
55 | CSCC(C)NS(=O)(=O)c1ccc(C)c(N(C)C)c1 (stereo not given) | -1.57
56 | Cc1nc(CCNC(Cc2ccncc2)C(F)(F)F)cs1 (stereo not given) | -2.89
57 | CC(=O)N1CCC(C(=O)c2cc(C)cnc2N)CC1 | 27.16
58 | Cc1n[nH]c(C2CN(C(=O)c3ccc4c(c3)COC4)CCO2)n1 (stereo not given) | 67.28
59 | CNC(=O)c1cc(C)nc(C2(C)CCCN2c2cc(C)ncn2)n1 (stereo not given) | -4.78
60 | c1cnc(-c2nc(CN3CCN(CC4CC4)CC3)cs2)nc1 | 24.88
61 | Cc1ncsc1-c1nnc(C2CCN(Cc3cccc(F)c3F)CC2)o1 | 35.56
62 | CCCS(=O)(=O)c1ccc(N2CCN(Cc3ccccc3)CC2)nn1 | 27.54
63 | O=S(=O)(NCCCn1cccn1)c1ccc2c(c1)CCC2 | 42.26
64 | COc1cccc(CC(=O)N2CC[C@@H](OC)[C@@H]2Cc2cccnc2)c1 | 8.18
65 | Cc1nn(C)c(N2CCOCC2)c1CNCc1ccc(CO)c(F)c1 | 63.05
66 | CNC(=O)CC1CCN(C(=O)NCc2coc3ccccc23)CC1 | 53.81
67 | COC(=O)C(c1cc(F)ccc1F)N(C)C(=O)c1cnccn1 (stereo not given) | -27.5
68 | COc1ccnc(CN2CCCC(CCc3ccccc3)C2)c1OC (stereo not given) | 11.37
69 | CCCOc1ccc(CNC(=O)N2CCC(C(N)=O)C2)cc1 (stereo not given) | 76.69
70 | COc1cccc(CCC2CCCN(C(=O)c3ccc(OC)o3)C2)c1 (stereo not given) | 38.67
71 | COCC1Cn2nnc(-c3cnn(C)c3)c2CN1Cc1ccc(C)o1 (stereo not given) | 56.76
72 | COc1ccsc1C(=O)NC1CCN(c2cccc(F)c2)CC1 | -11.07
73 | COCCN1CCC2(CC1)CC(N1CCOCC1)c1ccc(C)cc12 (stereo not given) | 17.47
74 | Cc1nc2cc(C(=O)N3C[C@@H](NS(C)(=O)=O)[C@H](C(C)C)C3)ccc2[nH]1 | -1.71
75 | Cc1cc(C(=O)N2CC[C@@H](O)[C@@H]2Cc2ccccc2)no1 | 19.42
76 | Cc1nccn1CCC1CCN(C(C)C)CC1 | 4.53
77 | CCC(NC1CSCCSC1)c1ccc(S(C)(=O)=O)cc1 (stereo not given) | 9.51
78 | CC(C)NC(=O)N1CCN(CC2CC2)CC2(CC(=O)N(C)C2)C1 (stereo not given) | 49.9
79 | CCCc1cc(NC2CCc3nc(C(C)C)nn3C2)n2ncnc2n1 (stereo not given) | -43.09
80 | COc1ccc(C[C@H]2CNCC[C@@H]2OC)cc1 | 18.65
81 | CCOCCN1CCn2c(C)nnc2C1 | 58.53

Row | SMILES | INHIBITION [%]
82 | N#CCCn1cnc2c(F)cc(Br)cc2c1=O | -23.16
83 | Cc1nc(NCc2noc(C3CCCO3)n2)c2ccsc2n1 (stereo not given) | 59.01
84 | CC(C)CNC(=O)CNC(=O)c1nc(Cc2c(Cl)cccc2Cl)no1 | -2.09
85 | CCCS(=O)(=O)N1CCC2(CCC(=O)N(CCc3ccccc3)C2)CC1 | 15.56
86 | CCNC(=O)[C@@H]1C[C@H](N)CN1C1CCN(c2ccccc2OC)CC1 | 23.64
87 | Cc1cccc(COC[C@H]2CC[C@H]3[C@H](CCN3Cc3ccco3)O2)n1 | -22.82
88 | COc1ccccc1C(=O)N1CC(=O)N(Cc2ccco2)CC(O)C1 (stereo not given) | -8.2
89 | Cc1cc(C)c2c(c1)C(CC(=O)O)C(=O)N2 (stereo not given) | 52.38
90 | Nc1cc2c(nn1)CCN(C(=O)c1csc(-c3ccco3)n1)C2 | 64.9
91 | CO[C@H]1CN(C(=O)c2ccc3oc(C)cc3c2)CC[C@@]12CCCO2 | 27.16
92 | CN(C)c1ccc(CN(CCCn2ccnc2)Cc2c[nH]cn2)cc1 | 18.15
93 | CC(C)(C)n1ncc2c1NC(=O)CC2c1ccc(C#N)cc1 (stereo not given) | 7.42
94 | Cc1nsc(N2CCCN(C(=O)c3ccc4[nH]ccc4c3)CC2)n1 | 24.36
95 | COc1ncccc1CNC(=O)NCc1ccco1 | -2.87
96 | COc1ccc2c(c1)CC(NCCCn1cc(C)cn1)CC2 (stereo not given) | -0.75
97 | Cc1cccc(N(C)S(=O)(=O)c2cc(C(=O)O)cs2)c1 | 68.24
98 | Cc1ccc(-c2ccc(Cl)nn2)cc1S(N)(=O)=O | -62.18
99 | CCS(=O)(=O)N1C[C@@H](Oc2ccccn2)[C@H]2OCCC[C@H]21 | 13.38
100 | Cc1ccc(CN2CCC3(CCC(C(=O)N(C)C)O3)CC2)o1 (stereo not given) | 5.14
101 | Cc1cc(NS(=O)(=O)CC2CCCCO2)ccc1F (stereo not given) | -40.47
102 | Cc1ncsc1C(=O)N(C)CCc1ccncc1 | -3.38
103 | Cc1ccoc1C(=O)N1CC[C@H]2C[C@H](c3nnc(C4CC4)o3)O[C@@H]2C1 | -11.79
104 | CC(NCC1CCN(CCO)CC1)c1ccc(F)c(Cl)c1 (stereo not given) | -111.19
105 | CCCN1CCN(C(=O)c2cc3ccccc3cn2)[C@H]2CS(=O)(=O)C[C@H]21 | 35.01

— ChEMBL document CHEMBL4513216, “Probing the Open Global Health Chemical Diversity Library for Multistage-Active Starting Points for Next-Generation Antimalarials” (ACS Infect Dis, 2020)
